13 compounds from PubChem BioAssay (EPA / NIEHS) can be followed below.

Inconclusive results are not listed. The source holds several records for some structures; these can differ, active in one and inactive in another. Calls of active or inactive are those of the source. Rule for the calls, unless noted: active = hit-call score of the fitted dose curve at least 0.9, where 1 is the maximum; inconclusive = response in the unintended direction; inactive = score below 0.9.

For one assay, the system named is SERPINA7 (gene 6906). Description: CCTE_GLTED_hTBG: CCTE's human Thyroxine-binding Globulin (TBG) Inhibition Assay, Great Lakes Toxicology and Ecology Division (GLTED) Lab (AID 2284343).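 Note: active chemicals lower fluorescence versus DMSO baseline by displacing probe.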 In short, it runs like this: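 Steps: combine TBG with chemical; incubate 2 hours so that disruptors release ANSA; record fluorescence (380 ex, 475 em). Loss of signal was fitted against DMSO controls.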

Assay [1] is described as follows: CCTE_Deisenroth_5AR_NBTE_donor: CCTE's 5alpha-reductase NanoBRET Target Engagement Assay […], Deisenroth Lab (AID 2284319; active = hit-call score of the fitted dose curve at least 0.9, where 1 is the maximum; inactive = score below 0.9). To be noted: actives raise or lower the signal. An outline of the steps: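 In this secondary endpoint, donor luminescence from SRD5A2-NanoLuc in transfected HEK293T flags artifacts. Test chemical (10 nM - 29.9 uM) is present five hours, tracer the last two; mock-tracer wells run plate-matched; data fitted bidirectionally against DMSO.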

Assay [2] in a line: CCTE_Deisenroth_5AR_NBTE_acceptor: CCTE's 5alpha-reductase NanoBRET Target Engagement Assay - Autofluorescence Screen, Deisenroth Lab (AID 2284321; active = hit-call score of the fitted dose curve at least 0.9, where 1 is the maximum; inactive = score below 0.9). To be noted: actives raise or lower the signal. An outline of the steps: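 Acceptor-channel fluorescence flags artifacts, with excitation fixed at 460 nm. Nominal 100 uM chemical samples were read in triplicate runs, and signal changes were fitted in both directions relative to DMSO.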

Another assay deals with SRD5A2 (gene 6716). The assay can be described thus: CCTE_Deisenroth_5AR_NBTE_ratio: CCTE's 5alpha-reductase NanoBRET Target Engagement Assay - Ratio, Deisenroth Lab (AID 2284322; active = hit-call score of the fitted dose curve at least 0.9, where 1 is the maximum; inactive = score below 0.9). To be noted: actives raise or lower the signal. An outline of the steps: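 SRD5A2-NanoLuc HEK293T; cmpd 10 nM-29.9 uM, 3 h preinc + testosterone tracer 2 h; NanoBRET ratio 650/460; bidirectional fit vs DMSO.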

Assay [3] in a line: IUF_NPC2-5_cytotoxicity_120hr: Cytotoxicity Assessment at 120 hours in the Leibniz Research Institute for Environmental Medicine (IUF) Neural Progenitor Cell Migration and Differentiation Assay (NPC2-5) (AID 2284307).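 For AC50: LDH released into supernatant as membrane damage marker via resorufin fluorescence.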 An outline of the steps: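 Membrane-integrity loss measured as LDH activity in medium supernatant via resazurin-to-resorufin fluorescence after 120 h exposure. hNPC spheres from GW 16-19 fetal cortex differentiated on poly-D-lysine/laminin, 37C, medium half-refreshed day 3; seven concentrations, DMSO max 0.1%.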

The nature of assay [4]: IUF_NPC2-5_cell_number_120hr: Cell Number Assessment at 120 hours in the Leibniz Research Institute for Environmental Medicine (IUF) Neural Progenitor Cell Migration and Differentiation Assay (NPC2-5) (AID 2284308; active = hit-call score of the fitted dose curve at least 0.9, where 1 is the maximum; inactive = score below 0.9;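 note: count of Hoechst-stained nuclei in migration zone around plated human neural progenitor spheres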). In short, it runs like this:
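Counting of all Hoechst-stained nuclei in the migration area at 120 h, versus DMSO control. Primary hNPC spheres differentiated on poly-D-lysine/laminin in N2 medium at 37C, dosed from day 0 (7 concentrations, DMSO ≤0.1%), half-refed day 3.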

Assay [5] in a line: IUF_NPC2-5_viability_120hr: Viability Assessment at 120 hours in the Leibniz Research Institute for Environmental Medicine (IUF) Neural Progenitor Cell Migration and Differentiation Assay (NPC2-5) (AID 2284312; active = hit-call score of the fitted dose curve at least 0.9, where 1 is the maximum; inactive = score below 0.9). In short, it runs like this: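 Human fetal neural progenitor spheres (0.3 mm) plated on poly-D-lysine/laminin in N2 differentiation medium, exposed 120 h with half-medium refresh at day 3. Viability by alamar blue resazurin fluorescence; 7 concentrations, DMSO max 0.1%.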

A short description of assay [6]: CCTE_Mundy_HCI_iCellGluta_NOG_NeuriteLength: CCTE's Neurite Outgrowth Assay in iCellGluta cells for Neurite Length, Mundy Lab (AID 2284318). An outline of the steps:
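Automated high-content imaging of betaIII-tubulin (Alexa Fluor-488) and Hoechst-stained cells gave neurite length, normalized to the DMSO baseline.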

Assay [7] is described as follows: CCTE_Mundy_HCI_iCellGluta_NOG_NeuronCount: CCTE's Neurite Outgrowth Assay in iCellGluta cells for Neuron Count, Mundy Lab (AID 2284340).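 Note: cells fixed about 48 h after compound addition.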 In short, it runs like this: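 Neuron count read by automated high-content imaging of Hoechst 33342 and betaIII-tubulin/Alexa Fluor-488 labelling in human iPSC glutamatergic neurons. Activity fitted relative to DMSO.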
Assay [8] in a line: CCTE_Mundy_HCI_iCellGluta_NOG_NeuriteCount: CCTE's Neurite Outgrowth Assay in iCellGluta cells for Neurite Count, Mundy Lab (AID 2284342).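 Note: chemical exposure about 48 hours starting 2 hours after plating.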
Assay [9] is described as follows: CCTE_Deisenroth_H295R-HTRF_384WELL_ESTRADIOL: CCTE's H295R-HTRF Assay Evaluation of Estradiol Concentration, Deisenroth Lab (AID 2284361; active = hit-call score of the fitted dose curve at least 0.9, where 1 is the maximum; inactive = score below 0.9). To be noted: actives raise or lower the signal. An outline of the steps:
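Estradiol secreted into medium by H295R adrenocortical cells, quantified by HTRF after 48 h dosing over a nine-point 0.001 - 100 uM final range; gain or loss versus DMSO. Parallel ATP-luminescence viability readout; n=5 experiments.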

Assay [10] in a line: CCTE_Deisenroth_H295R-HTRF_384WELL_TESTOSTERONE: CCTE's H295R-HTRF Assay Evaluation of Testosterone Concentration, Deisenroth Lab (AID 2284373; active = hit-call score of the fitted dose curve at least 0.9, where 1 is the maximum; inactive = score below 0.9). The note with it: actives raise or lower the signal. An outline of the steps: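 Testosterone secreted into medium was quantified by direct HTRF immunoassay after a 48 h treatment of H295R adrenocortical cells (nine concentrations, 0.001–100 uM final). Gain or loss fitted relative to DMSO; CellTiter-Glo viability read on same plates.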

The nature of assay [11]: IUF_NPC4_neurite_area_120hr: Leibniz Research Institute for Environmental Medicine (IUF) 120-hour Neuronal Morphology Assay for Neurite Area (NPC4) (AID 2284305). In short, it runs like this: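 hNPC spheres on PDL/laminin, N2 medium, 37C/5% CO2; dosed day 0, half-medium refresh day 3; fixed 120 h; TUBB3/Hoechst ICC, high-content imaging; neurite area = mean pixels per neuron (nuclei excluded); DMSO baseline, max 0.1%.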

Assay [12] can be described thus: TAMU_PeakParms_SingleDonor1434_Asystole: Texas A&M University (TAMU) 1.5-hr Human Induced Pluripotent Stem Cell (iPSC)-derived Cardiomyocytes Calcium (Ca+2) Flux Assay for Cardiotoxicity: Asystole (quiescence of beating) (AID 2284328). An outline of the steps:
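Donor 1434 iPSC-cardiomyocytes exposed 90 min at 37C, 5% CO2, to 0.2, 1, 10 and 100 uM in 0.5% DMSO. Ca2+ dye fluorescence gave average peak frequency; POD is EC95, a 95% beat-rate drop versus controls.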

In another assay the test system is IYD (gene 389434). The assay can be described thus: CCTE_GLTED_hIYD: CCTE's human Iodotyrosine Deiodinase (xIYD) Inhibition Assay, Great Lakes Toxicology and Ecology Division (GLTED) Lab (AID 2284317).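 Note: cell-free human IYD enzyme made in baculovirus insect cells; iodide freed from monoiodotyrosine measured by cerium arsenite color change at 420 nm.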 In short, it runs like this: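 Iodide liberated from monoiodotyrosine by baculovirus-expressed human IYD over 3 h was determined colorimetrically (Sandell-Kolthoff, 420 nm) after Dowex separation; inhibition is loss of signal versus DMSO.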

As for `CCOC(=O)C(C)OC(=O)c1cc(Oc2ccc(C(F)(F)F)cc2Cl)ccc1[N+](=O)[O-]` (stereo unspecified), in the assay on SERPINA7 (gene 6906), the call was inactive.

For `CC1(C)CCC(=Cc2ccc(Cl)cc2)C1(O)Cn1cncn1` (stereo unspecified), the result (in [1]; in assay [2]; in the assay with SRD5A2 (gene 6716)) was inactive. In addition, the AC50 in the assay on SERPINA7 (gene 6906) was 36.4 µM (active).

As for `CCSC(=O)N1CCCCCC1`, the call in [3], in assay [4], in assay [5], in assay [6], in assay [7] and in [8] was inactive. The outcome in [9] and in assay [10] was inactive.

Consider `CNC(=O)Oc1cccc2ccccc12`, for which the AC50 in [11] was 10 µM (active). Besides, the compound was called inactive in assay [3], in assay [4], in assay [5], in assay [6], in [12] and in assay [7]. The compound was called inactive in assay [8].

On to `COC(=O)N(C(=O)N1CO[C@@]2(C(=O)OC)Cc3cc(Cl)ccc3C2=N1)c1ccc(OC(F)(F)F)cc1`, for which the compound was classed as inactive in assay [3], in [4], in assay [5], in assay [6], in [7] and in [8].

On to `CCN(CC)C(=O)C(C)Oc1cccc2ccccc12` (stereo unspecified), for which the result in the assay on IYD (gene 389434) was inactive.

Turning to `O=C(Nc1ccccc1-c1ccc(Cl)cc1)c1cccnc1Cl`, the result in assay [11], in [3], in assay [4], in assay [5], in [6] and in [7] was inactive. For the same compound, in [8], the compound was classed as inactive. Moreover, the AC50 was 23.7 µM (active) in [6], 50 µM (active) in [7] and 38.3 µM (active) in assay [8].

On to `O=C1C2CC=CCC2C(=O)N1SC(Cl)(Cl)Cl` (stereo unspecified), for which the outcome (in assay [1]; in assay [2]; in the assay with SRD5A2 (gene 6716); in [12]) was inactive.

As for `Cc1ccc(N=CN(C)C=Nc2ccc(C)cc2C)c(C)c1`, the call (in assay [1]; in assay [2]; in the assay with SRD5A2 (gene 6716)) was inactive.

As for `CCOP(=O)(OCC)Oc1nc(Cl)c(Cl)cc1Cl`, the compound was classed as inactive in assay [11], in assay [4] and in [5]. In addition, the AC50 in assay [3] is 0.169 µM (active); in the assay with SERPINA7 (gene 6906), 14.9 µM (active).

On to `CCNC(=O)NC(=O)C(C#N)=NOC`, for which the outcome in assay [11], in assay [3], in assay [4], in assay [5], in [6] and in [7] was inactive. The outcome in assay [8] was inactive.

As for `CO/N=C(/C1=NOCCO1)c1ccccc1Oc1ncnc(Oc2ccccc2Cl)c1F`, the call in [11], in assay [3], in [4] and in [5] was inactive. Moreover, the AC50 in assay [6] was 9.92 µM (active); in [7] it was 39.4 µM (active); in assay [8], 24.4 µM (active).

In the case of `CS(=O)(=O)c1cc(C(F)(F)F)ccc1C(=O)c1cnoc1C1CC1`, the compound was called inactive in assay [11], in assay [3], in assay [4], in assay [5], in assay [6] and in [7]. Moreover, in assay [8], the compound was called inactive.
